# Laboratory results taken from PMC7862700, “An all-to-all approach to the identification of sequence-specific readers for epigenetic DNA modifications on cytosine”.
# Tests used:
# Assay in all cases: DAPPL (digital affinity profiling via proximity ligation, sequencing); 10 mM Tris-HCl pH 7.5, 50 mM NaCl, 1 mM DTT, 4% glycerol, room temperature, 30 min; GST-TFs on glutathione beads, 16-mer random dsDNA library, 0.1% formaldehyde crosslink after washing; high values mean tight binding
# FLI1 = biological target: T1, FLI1 (Homo sapiens, UniProt Q01543 1-452); settings: protein: recombinant; tags: N-terminal GST; dsDNA, one strand shown
# T1 sequence: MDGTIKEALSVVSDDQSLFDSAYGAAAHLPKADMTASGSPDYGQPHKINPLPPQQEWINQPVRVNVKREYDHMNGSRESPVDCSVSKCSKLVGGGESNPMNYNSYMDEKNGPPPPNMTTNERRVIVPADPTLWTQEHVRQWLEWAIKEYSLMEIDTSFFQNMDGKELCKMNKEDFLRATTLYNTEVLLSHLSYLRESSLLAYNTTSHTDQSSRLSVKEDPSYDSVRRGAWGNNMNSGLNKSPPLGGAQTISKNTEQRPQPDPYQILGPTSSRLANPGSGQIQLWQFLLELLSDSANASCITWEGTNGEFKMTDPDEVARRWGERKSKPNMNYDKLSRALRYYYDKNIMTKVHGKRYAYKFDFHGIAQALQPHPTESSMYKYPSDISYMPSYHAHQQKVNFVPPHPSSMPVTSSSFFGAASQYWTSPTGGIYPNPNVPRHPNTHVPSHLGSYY
# How it was run: (§1)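 GST fusions of human transcription factors were expressed in yeast and captured with glutathione beads. Once given DNA barcodes and pooled alongside a tag-only sample, they were incubated for 30 min at room temperature with 200 nmole of a random double-stranded 16-mer DNA library in Tris/NaCl/DTT/glycerol buffer, then washed, crosslinked (0.1% formaldehyde), proximity-ligated, PCR-amplified and sequenced on an Illumina NextSeq500. The binding signal of each hexamer is its read frequency for a factor divided by its frequency for the tag-only sample.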
# ELK1 = biological target: T2, ELK1 (Homo sapiens, UniProt P19419 1-428); settings: protein: recombinant; tags: N-terminal GST; dsDNA, one strand shown
# T2 sequence: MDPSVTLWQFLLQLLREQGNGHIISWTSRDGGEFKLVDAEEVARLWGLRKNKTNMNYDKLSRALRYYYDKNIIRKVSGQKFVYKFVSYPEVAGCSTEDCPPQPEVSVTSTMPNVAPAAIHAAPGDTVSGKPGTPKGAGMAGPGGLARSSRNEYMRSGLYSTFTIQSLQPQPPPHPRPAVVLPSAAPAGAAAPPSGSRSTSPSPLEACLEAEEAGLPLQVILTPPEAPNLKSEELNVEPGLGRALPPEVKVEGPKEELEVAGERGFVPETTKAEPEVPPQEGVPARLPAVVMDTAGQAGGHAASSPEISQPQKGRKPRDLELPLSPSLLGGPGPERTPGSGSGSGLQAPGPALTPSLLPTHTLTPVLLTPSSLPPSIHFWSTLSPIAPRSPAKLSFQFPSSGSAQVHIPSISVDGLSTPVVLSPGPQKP
# How it was run: as §1
# GABPA = biological target: T3, GABPA (Homo sapiens, UniProt Q06546 1-454); settings: protein: recombinant; tags: N-terminal GST; dsDNA, one strand shown
# T3 sequence: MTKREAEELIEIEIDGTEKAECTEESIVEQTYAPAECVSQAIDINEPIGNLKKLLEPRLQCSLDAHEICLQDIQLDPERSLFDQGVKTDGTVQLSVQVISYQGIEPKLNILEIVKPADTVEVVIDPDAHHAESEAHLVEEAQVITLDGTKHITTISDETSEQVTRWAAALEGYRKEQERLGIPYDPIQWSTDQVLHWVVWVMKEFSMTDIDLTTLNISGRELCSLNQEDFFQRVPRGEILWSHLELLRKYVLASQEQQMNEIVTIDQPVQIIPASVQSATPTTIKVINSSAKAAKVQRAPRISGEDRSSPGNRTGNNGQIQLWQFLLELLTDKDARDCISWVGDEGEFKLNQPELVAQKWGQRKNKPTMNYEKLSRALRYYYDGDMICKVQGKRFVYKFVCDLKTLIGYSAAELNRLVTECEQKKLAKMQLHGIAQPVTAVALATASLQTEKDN
# How it was run: as §1
# ERG = biological target: T4, ERG (Homo sapiens, UniProt P11308 1-479); settings: protein: recombinant; tags: N-terminal GST; dsDNA, one strand shown
# T4 sequence: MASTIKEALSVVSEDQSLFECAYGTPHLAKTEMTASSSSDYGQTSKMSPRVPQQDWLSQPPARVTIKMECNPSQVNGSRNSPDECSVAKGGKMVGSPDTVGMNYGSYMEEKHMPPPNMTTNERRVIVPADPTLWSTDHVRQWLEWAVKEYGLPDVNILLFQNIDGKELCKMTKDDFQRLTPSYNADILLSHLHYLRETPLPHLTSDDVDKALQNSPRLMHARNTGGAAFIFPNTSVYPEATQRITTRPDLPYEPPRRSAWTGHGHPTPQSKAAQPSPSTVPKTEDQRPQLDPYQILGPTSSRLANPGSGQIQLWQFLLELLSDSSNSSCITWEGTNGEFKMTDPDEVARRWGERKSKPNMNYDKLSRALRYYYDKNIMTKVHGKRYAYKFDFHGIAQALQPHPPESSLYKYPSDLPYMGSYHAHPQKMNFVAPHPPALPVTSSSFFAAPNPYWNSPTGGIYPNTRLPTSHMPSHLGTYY
# How it was run: as §1
# ELF1 = ELF1 (Homo sapiens, UniProt P32519 1-619); settings: protein: recombinant; tags: N-terminal GST; dsDNA, one strand shown
# Sequence of ELF1 (P32519 whole entry): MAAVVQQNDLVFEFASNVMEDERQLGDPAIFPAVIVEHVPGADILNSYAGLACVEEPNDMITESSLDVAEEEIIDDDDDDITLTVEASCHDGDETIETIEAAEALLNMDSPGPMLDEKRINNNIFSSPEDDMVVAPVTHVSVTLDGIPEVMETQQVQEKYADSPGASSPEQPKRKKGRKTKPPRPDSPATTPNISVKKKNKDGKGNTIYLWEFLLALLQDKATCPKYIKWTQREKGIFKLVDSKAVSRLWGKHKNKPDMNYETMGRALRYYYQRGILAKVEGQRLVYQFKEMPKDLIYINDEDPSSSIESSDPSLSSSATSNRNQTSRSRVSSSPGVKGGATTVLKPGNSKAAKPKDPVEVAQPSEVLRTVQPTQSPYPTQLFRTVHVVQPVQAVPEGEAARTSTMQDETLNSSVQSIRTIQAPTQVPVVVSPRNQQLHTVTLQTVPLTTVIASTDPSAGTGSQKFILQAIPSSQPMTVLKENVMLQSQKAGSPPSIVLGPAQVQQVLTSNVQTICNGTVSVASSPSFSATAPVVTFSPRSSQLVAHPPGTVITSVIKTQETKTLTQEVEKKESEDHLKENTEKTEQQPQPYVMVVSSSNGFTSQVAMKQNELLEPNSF
# How it was run: as §1
# EHF = biological target: T5, EHF (Homo sapiens, UniProt Q9NZC4 1-300); settings: protein: recombinant; tags: N-terminal GST; dsDNA, one strand shown
# T5 sequence: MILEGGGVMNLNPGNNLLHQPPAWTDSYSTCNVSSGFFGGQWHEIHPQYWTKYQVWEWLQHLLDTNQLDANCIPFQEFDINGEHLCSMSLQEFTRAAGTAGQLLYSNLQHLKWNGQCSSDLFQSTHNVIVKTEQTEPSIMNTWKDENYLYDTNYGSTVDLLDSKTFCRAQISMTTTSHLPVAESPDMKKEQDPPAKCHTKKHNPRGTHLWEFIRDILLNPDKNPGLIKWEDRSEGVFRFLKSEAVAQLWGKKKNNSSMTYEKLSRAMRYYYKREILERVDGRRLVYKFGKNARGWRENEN
# How it was run: as §1
# SPI1 = SPI1 (Homo sapiens, UniProt P17947 1-270); settings: protein: recombinant; tags: N-terminal GST; dsDNA, one strand shown
# How it was run: as §1
# SPIB = SPIB (Homo sapiens, UniProt Q01892 1-262); settings: protein: recombinant; tags: N-terminal GST; dsDNA, one strand shown
# Sequence of SPIB (Q01892 whole entry): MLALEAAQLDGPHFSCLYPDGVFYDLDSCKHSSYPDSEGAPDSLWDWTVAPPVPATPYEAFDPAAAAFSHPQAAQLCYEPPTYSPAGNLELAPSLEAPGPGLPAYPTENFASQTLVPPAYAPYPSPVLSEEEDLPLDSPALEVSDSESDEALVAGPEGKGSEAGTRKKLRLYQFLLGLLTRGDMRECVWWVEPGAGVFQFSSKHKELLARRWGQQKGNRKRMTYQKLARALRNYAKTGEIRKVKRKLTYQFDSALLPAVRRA
# How it was run: as §1
# ELK3 = biological target: T6, ELK3 (Homo sapiens, UniProt P41970 1-407); settings: protein: recombinant; tags: N-terminal GST; dsDNA, one strand shown
# T6 sequence: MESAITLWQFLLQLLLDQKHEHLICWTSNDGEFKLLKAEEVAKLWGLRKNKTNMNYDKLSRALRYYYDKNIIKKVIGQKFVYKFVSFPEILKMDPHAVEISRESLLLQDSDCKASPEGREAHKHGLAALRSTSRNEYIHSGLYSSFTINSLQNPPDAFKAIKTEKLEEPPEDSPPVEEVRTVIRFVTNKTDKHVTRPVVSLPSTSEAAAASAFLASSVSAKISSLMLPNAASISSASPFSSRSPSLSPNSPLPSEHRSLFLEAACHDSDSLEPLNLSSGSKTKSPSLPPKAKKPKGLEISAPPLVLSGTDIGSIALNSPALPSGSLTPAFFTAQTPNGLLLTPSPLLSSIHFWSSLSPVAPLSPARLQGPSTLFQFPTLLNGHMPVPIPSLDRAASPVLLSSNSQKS
# How it was run: as §1
# FEV = biological target: T7, FEV (Homo sapiens, UniProt Q99581 1-238); settings: protein: recombinant; tags: N-terminal GST; dsDNA, one strand shown
# T7 sequence: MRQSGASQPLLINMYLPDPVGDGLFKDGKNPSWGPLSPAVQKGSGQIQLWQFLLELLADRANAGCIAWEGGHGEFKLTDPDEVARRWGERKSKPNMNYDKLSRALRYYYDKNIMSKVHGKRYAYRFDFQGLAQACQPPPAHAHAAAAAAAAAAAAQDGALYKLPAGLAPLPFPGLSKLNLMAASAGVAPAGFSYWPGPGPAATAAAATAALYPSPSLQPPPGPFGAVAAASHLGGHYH
# How it was run: as §1
# ETV5 = ETV5 (Homo sapiens, UniProt P41161 1-510); settings: protein: recombinant; tags: N-terminal GST; dsDNA, one strand shown
# Sequence of ETV5 (P41161 whole entry): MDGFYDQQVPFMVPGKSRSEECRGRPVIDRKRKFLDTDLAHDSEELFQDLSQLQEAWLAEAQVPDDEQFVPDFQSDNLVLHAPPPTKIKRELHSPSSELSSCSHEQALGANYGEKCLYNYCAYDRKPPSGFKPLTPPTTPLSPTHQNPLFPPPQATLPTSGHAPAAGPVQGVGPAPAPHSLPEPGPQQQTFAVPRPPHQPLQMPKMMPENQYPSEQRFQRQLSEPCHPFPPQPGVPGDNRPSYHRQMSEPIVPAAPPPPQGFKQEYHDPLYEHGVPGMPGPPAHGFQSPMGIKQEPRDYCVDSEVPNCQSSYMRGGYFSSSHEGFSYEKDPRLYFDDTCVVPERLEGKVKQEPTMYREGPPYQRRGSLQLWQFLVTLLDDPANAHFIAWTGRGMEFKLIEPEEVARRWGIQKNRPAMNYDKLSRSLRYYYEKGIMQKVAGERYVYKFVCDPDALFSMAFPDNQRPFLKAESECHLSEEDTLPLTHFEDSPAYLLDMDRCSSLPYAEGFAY
# How it was run: as §1
# HSF1 = HSF1 (Homo sapiens, UniProt Q00613 1-529); settings: protein: recombinant; tags: N-terminal GST; chain copies: 3; dsDNA, one strand shown
# Sequence of HSF1 (Q00613 whole entry): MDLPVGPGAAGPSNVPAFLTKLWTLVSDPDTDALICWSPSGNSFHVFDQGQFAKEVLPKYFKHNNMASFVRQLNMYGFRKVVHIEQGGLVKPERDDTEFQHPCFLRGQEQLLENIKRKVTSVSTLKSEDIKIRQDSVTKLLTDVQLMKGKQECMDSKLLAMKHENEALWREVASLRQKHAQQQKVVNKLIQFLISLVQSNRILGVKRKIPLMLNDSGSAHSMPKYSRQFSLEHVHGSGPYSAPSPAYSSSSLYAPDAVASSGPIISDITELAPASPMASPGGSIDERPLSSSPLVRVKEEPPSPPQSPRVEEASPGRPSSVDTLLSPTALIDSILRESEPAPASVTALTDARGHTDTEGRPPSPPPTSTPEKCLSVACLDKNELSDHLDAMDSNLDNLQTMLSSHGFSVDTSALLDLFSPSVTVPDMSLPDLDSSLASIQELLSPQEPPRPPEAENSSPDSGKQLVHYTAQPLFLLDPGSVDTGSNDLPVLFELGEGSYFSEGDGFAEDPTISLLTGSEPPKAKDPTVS
# How it was run: as §1
# SPIC = biological target: T8, SPIC (Homo sapiens, UniProt Q8N5J4 1-248); settings: protein: recombinant; tags: N-terminal GST; dsDNA, one strand shown
# T8 sequence: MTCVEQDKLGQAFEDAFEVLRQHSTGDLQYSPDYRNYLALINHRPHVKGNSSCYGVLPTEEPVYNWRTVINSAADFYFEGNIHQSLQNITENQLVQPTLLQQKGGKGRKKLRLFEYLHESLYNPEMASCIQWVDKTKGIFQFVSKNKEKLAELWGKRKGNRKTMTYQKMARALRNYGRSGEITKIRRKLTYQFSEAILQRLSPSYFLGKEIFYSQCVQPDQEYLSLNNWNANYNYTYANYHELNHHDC
# How it was run: as §1
# ELF4 = ELF4 (Homo sapiens, UniProt Q99607 1-663); settings: protein: recombinant; tags: N-terminal GST; dsDNA, one strand shown
# Sequence of ELF4 (Q99607 whole entry): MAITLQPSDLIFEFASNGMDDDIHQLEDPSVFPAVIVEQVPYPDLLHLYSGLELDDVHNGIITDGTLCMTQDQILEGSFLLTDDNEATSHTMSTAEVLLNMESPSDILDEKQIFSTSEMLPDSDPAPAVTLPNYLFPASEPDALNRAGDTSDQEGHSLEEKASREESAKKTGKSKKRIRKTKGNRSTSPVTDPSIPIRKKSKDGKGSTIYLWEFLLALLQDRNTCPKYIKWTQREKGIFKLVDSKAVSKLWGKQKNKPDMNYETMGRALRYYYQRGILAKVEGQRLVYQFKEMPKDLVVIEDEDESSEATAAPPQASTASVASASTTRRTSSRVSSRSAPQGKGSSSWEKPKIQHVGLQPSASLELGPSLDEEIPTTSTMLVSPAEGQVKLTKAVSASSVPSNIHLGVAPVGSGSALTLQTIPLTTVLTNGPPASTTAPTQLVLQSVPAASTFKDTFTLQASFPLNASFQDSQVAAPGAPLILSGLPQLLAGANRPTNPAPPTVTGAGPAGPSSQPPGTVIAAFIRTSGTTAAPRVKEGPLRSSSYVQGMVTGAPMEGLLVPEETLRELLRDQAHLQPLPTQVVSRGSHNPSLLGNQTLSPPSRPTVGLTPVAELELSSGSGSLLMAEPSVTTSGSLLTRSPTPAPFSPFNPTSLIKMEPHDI
# How it was run: as §1
# ELK4 = biological target: T9, ELK4 (Homo sapiens, UniProt P28324-2 1-405); settings: protein: recombinant; tags: N-terminal GST; dsDNA, one strand shown
# T9 sequence: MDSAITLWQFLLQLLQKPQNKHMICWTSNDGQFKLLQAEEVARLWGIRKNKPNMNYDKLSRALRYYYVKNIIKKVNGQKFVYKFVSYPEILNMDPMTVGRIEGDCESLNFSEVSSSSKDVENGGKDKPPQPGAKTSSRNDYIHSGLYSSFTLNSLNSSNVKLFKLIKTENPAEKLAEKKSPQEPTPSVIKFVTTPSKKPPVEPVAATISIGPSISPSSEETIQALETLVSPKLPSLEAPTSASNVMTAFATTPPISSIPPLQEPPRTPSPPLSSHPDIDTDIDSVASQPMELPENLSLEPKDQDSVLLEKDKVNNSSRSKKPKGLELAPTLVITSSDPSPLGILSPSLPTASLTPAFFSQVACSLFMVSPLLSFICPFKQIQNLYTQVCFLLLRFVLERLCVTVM
# How it was run: as §1
# ETV2 = biological target: T10, ETV2 (Homo sapiens, UniProt O00321 1-342); settings: protein: recombinant; tags: N-terminal GST; dsDNA, one strand shown
# T10 sequence: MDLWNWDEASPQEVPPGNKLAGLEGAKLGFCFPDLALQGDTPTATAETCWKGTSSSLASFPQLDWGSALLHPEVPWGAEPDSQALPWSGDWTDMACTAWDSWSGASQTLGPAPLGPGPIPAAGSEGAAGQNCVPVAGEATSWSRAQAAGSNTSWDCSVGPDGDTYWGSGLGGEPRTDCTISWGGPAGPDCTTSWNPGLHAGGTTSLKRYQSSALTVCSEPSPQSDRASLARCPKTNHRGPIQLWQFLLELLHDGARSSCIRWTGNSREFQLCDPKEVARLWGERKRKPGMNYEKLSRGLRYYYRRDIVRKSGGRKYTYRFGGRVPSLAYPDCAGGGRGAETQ
# How it was run: as §1
# ELF3 = biological target: T11, ELF3 (Homo sapiens, UniProt P78545 1-371); settings: protein: recombinant; tags: N-terminal GST; dsDNA, one strand shown
# T11 sequence: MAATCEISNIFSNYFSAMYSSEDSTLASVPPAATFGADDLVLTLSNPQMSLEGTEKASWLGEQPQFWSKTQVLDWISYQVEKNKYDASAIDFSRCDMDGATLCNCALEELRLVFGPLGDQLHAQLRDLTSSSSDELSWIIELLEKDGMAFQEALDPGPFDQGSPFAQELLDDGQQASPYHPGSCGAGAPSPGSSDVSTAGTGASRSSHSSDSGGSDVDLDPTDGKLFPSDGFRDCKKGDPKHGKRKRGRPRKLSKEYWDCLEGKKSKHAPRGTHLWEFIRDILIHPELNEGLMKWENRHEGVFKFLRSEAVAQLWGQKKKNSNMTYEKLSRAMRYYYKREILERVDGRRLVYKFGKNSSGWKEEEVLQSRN
# How it was run: as §1
# CRX = CRX (Homo sapiens, UniProt O43186 1-299); settings: protein: recombinant; tags: N-terminal GST; dsDNA, one strand shown
# Sequence of CRX (O43186 whole entry): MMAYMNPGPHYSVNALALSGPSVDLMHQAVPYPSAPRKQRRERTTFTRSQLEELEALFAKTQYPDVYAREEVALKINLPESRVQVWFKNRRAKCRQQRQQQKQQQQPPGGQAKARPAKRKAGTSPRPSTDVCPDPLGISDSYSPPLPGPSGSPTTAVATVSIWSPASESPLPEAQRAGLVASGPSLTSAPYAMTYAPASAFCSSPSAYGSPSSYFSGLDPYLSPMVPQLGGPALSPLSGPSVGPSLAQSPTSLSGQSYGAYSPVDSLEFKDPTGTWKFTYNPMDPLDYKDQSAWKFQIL
# How it was run: as §1
# ETV1 = ETV1 (Homo sapiens, UniProt P50549 1-477); settings: protein: recombinant; tags: N-terminal GST; dsDNA, one strand shown
# Sequence of ETV1 (P50549 whole entry): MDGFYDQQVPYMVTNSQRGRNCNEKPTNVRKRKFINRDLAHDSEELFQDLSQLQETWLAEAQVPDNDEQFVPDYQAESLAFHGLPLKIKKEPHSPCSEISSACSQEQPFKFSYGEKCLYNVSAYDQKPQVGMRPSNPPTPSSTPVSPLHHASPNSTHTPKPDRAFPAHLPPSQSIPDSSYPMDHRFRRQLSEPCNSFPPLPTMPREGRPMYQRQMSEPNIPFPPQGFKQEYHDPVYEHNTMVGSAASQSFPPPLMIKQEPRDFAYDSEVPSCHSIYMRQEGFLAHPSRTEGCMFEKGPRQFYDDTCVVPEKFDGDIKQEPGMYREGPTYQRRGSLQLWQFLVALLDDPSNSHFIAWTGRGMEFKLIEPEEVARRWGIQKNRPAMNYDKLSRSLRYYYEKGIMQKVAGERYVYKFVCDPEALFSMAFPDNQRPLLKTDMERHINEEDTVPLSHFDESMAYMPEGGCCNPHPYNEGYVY
# How it was run: as §1
sequence,measurement,setting,value
AAAGAA,binding signal,FLI1,"1.18 fold enrichment (6-mer frequency, TF over GST control)"
same,binding signal,ELK1,"1.24 fold enrichment (6-mer frequency, TF over GST control)"
same,binding signal,GABPA,"1.23 fold enrichment (6-mer frequency, TF over GST control)"
same,binding signal,ERG,"1.27 fold enrichment (6-mer frequency, TF over GST control)"
same,binding signal,ELF1,"1.28 fold enrichment (6-mer frequency, TF over GST control)"
same,binding signal,EHF,"1.32 fold enrichment (6-mer frequency, TF over GST control)"
same,binding signal,SPI1,"1.32 fold enrichment (6-mer frequency, TF over GST control)"
same,binding signal,SPIB,"1.24 fold enrichment (6-mer frequency, TF over GST control)"
same,binding signal,ELK3,"1.3 fold enrichment (6-mer frequency, TF over GST control)"
same,binding signal,FEV,"1.23 fold enrichment (6-mer frequency, TF over GST control)"
same,binding signal,ETV5,"1.22 fold enrichment (6-mer frequency, TF over GST control)"
same,binding signal,HSF1,"1.99 fold enrichment (6-mer frequency, TF over GST control)"
same,binding signal,SPIC,"1.17 fold enrichment (6-mer frequency, TF over GST control)"
same,binding signal,ELF4,"1.29 fold enrichment (6-mer frequency, TF over GST control)"
same,binding signal,ELK4,"1.32 fold enrichment (6-mer frequency, TF over GST control)"
same,binding signal,ETV2,"1.25 fold enrichment (6-mer frequency, TF over GST control)"
same,binding signal,ELF3,"1.29 fold enrichment (6-mer frequency, TF over GST control)"
same,binding signal,CRX,"1.48 fold enrichment (6-mer frequency, TF over GST control)"
same,binding signal,ETV1,"1.29 fold enrichment (6-mer frequency, TF over GST control)"
